Experimental data published in PubChem BioAssay AID2061305 (National Center for Advancing Translational Sciences (NCATS), 2025).
Records with an inconclusive call do not appear. Active and inactive are the calls of the source. The call rests on the fitted dose curve; in most records, active means well fitted inhibition curve with a large enough effect; inconclusive means small, poorly fitted or top-dose-only effect; inactive means flat fitted curve, though single readings scatter. Where a SMILES comes first, the peptide text is derived from it. [ ]: non-standard residue; d: D form. Dolaproine = CO[C@@H]([C@@H]1CCCN1)[C@@H](C)C(=O)O; Dil = CC[C@H](C)[C@H](NC)[C@@H](CC(=O)O)OC; NMeV = CN[C@H](C(=O)O)C(C)C

assay: Identification of antibody-drug conjugate (ADC) payloads which are substrates of ATP-binding cassette drug efflux transporters: ABCB1-HeLa-KB-3-1 cell line; conditions: KB-3-1 (HeLa derivative) viability, CellTiter-Glo, 48 h
Description: Antibody-drug conjugates (ADCs) feature an antibody recognizing a specific protein joined to a potent toxic payload. Numerous antibody-drug conjugates have received FDA approval; however, clinical resistance arises. Resistance mechanisms include decreased expression or mutation of the antibody target, impaired payload release, or increased expression of ATP-binding cassette (ABC) efflux transporters associated with multidrug resistance. We therefore sought to characterize the interaction of ABC multidrug transporters with ADC payloads. We performed a high-throughput screen with 27 common ADC payloads using cells lines expressing ABC transporters P-glycoprotein (P-gp, encoded by ABCB1) or ABCG2 (encoded by ABCG2). Confirmatory assays were also performed using cells transfected to express P-gp, ABCG2, or MRP1 (encoded by ABCC1). Several commonly used ADC payloads were substrates of P-gp, including calicheamicin gamma1, monomethyl auristatin E, DM1, and DM4. All the pyrrolobenzodiazepines tested - SJG136, SGD-1882, SG2057, and SG3199 - were substrates of P-gp, ABCG2, and MRP1. […] These findings highlight the risk of transporter-mediated resistance with certain ADC payloads and underscore the importance of selecting payloads that evade ABC transporter recognition in future ADC development.
HEK-293 cells were transfected with empty vector (pcDNA) or vector containing the human ABCB1 (MDR-19), ABCG2 (R-5), or ABCC1 gene (MRP1) and were maintained in EMEM with 2 mg/mL G418 added to maintain transporter expression. The HeLa derivative KB-3-1 and the P-gp overexpressing KB-8-5-11 subline were maintained in DMEM; KB-8-5-11 additionally received 100 ng/mL colchicine. H460 parental cells were obtained from the Division of Cancer Treatment and Diagnosis Tumor Repository, National Cancer Institute at Frederick, MD and were cultured in RPMI. The ABCG2 expressing subline H460 MX20 was generated by selecting H460 cells in 20 nM mitoxantrone. Media in all cases was supplemented with 10% FBS and 1% penicillin-streptomycin. We explored 27 common ADC payloads, in two orthogonal, paired cell line sets-a drug selected and transfected set for each transporter--to identify substrates of the ABC transporters P-gp and ABCG2. Compounds were sourced from Levena Biopharma (San Diego, CA), Selleck Chem (Houston, TX), ChemieTek (Indianapolis, IN), or Microsource Discovery Systems (Gaylordsville, CT). Screening was performed as previously described. Briefly, cells were plated at a density of 500 cells/well in 1536 well plates with compounds added using a 1536-head pin tool (Kalypsys, San Diego CA). Cells were incubated with cytotoxic drugs and processed with CellTiter Glo reagent (Promega, Madison, WI) to determine viability after 48 hours. P-gp substrates were identified by comparing compound activity between paired sets of low-expressing (sensitive) and over-expressing (resistant) cell lines.

| Structure (SMILES) | Potency |
| --- | --- |
| COc1cccc2c1C(=O)c1c(O)c3c(c(O)c1C2=O)C[C@@](O)(C(=O)CO)C[C@@H]3O[C@H]1C[C@H](N)[C@H](O)[C@H](C)O1 | 236 nM (active) |
| CC[C@H](C)[C@@H]([C@H](N)CC(=O)N1CCC[C@H]1[C@H](OC)[C@@H](C)C(=O)N[C@@H](Cc1ccccc1)c1nccs1)N(C)C(=O)[C@@H](NC(=O)[C@H](C(C)C)N(C)C)C(C)C | 0.0748 nM (active) |
| COc1ccc(C2=CN3C(=O)c4cc(OC)c(OCCCOc5cc6c(cc5OC)C(=O)N5C=C(c7ccc(N)cc7)C[C@@H]5C=N6)cc4N=C[C@H]3C2)cc1 | 52.9 nM (active) |
| CCN(C(C)=O)[C@H]1CO[C@@H](O[C@H]2[C@H](O[C@H]3C#C/C=C\C#C[C@]4(O)CC(=O)C(NC(=O)OC)=C3/C4=C\CSSSC)O[C@H](C)[C@@H](NO[C@H]3C[C@H](O)[C@H](SC(=O)c4c(C)c(I)c(O[C@@H]5O[C@@H](C)[C@H](O)[C@@H](OC)[C@H]5O)c(OC)c4OC)[C@@H](C)O3)[C@@H]2O)C[C@@H]1OC | 8.4 nM (active) |
| COc1cccc2c1C(=O)c1c(O)c3c(c(O)c1C2=O)C[C@@](O)(C(=O)CO)C[C@@H]3O[C@H]1C[C@H]2[C@H](O[C@@H]3[C@@H](OC)OCCN32)[C@H](C)O1 | 0.3 nM (active) |
| COc1cc2cc(c1Cl)N(C)C(=O)C[C@H](O)[C@]1(C)O[C@H]1[C@H](C)C1C[C@@](O)(NC(=O)O1)[C@H](OC)/C=C/C=C(\C)C2 | 4720 nM (active) |
| CCc1c2c(nc3ccc(O)cc13)-c1cc3c(c(=O)n1C2)COC(=O)[C@]3(O)CC | 472 nM (active) |
| CC[C@H](C)[C@@H]([C@H](N)CC(=O)N1CCC[C@H]1[C@H](OC)[C@@H](C)C(=O)N[C@@H](Cc1ccccc1)c1nccs1)N(C)C(=O)[C@@H](NC(=O)[C@@H](NC)C(C)C)C(C)C | 0.1 nM (active) |
| CC(C)(C)OC(=O)Nc1ccc2[nH]c(C(=O)N3C[C@@H](CCl)c4c3cc(O)c3ccccc43)cc2c1 | 5.9 nM (active) |
| CC[C@H](C)[C@@H]([C@@H](CC(=O)N1CCC[C@H]1[C@H](OC)[C@@H](C)C(=O)N[C@@H](Cc1ccccc1)C(=O)O)OC)N(C)C(=O)[C@@H](NC(=O)[C@@H](NC)C(C)C)C(C)C (H-[NMeV]V[Dil][Dolaproine]F-OH) | 66.6 nM (active) |
| CC[C@]1(O)CC2CN(CCc3c([nH]c4ccccc34)[C@@](C(=O)OC)(c3cc4c(cc3OC)N(C)[C@H]3[C@@](O)(C(=O)OC)[C@H](OC(C)=O)[C@]5(CC)C=CCN6CC[C@]43[C@@H]65)C2)C1 (some centres undefined) | 6.7 nM (active) |
| COC(=O)c1cc2c3c(cc(O)c2[nH]1)N(C(=O)c1cc2cc(OC)c(OC)c(OC)c2[nH]1)CC3CCl (centres undefined) | 0.5 nM (active) |
| CN(C)CCOc1ccc2[nH]c(C(=O)N3C[C@@H](CCl)c4c3cc(O)c3ccccc43)cc2c1 | 0.3 nM (active) |
| CCN[C@H]1CO[C@@H](O[C@H]2[C@H](O[C@H]3C#C/C=C\C#C[C@]4(O)CC(=O)C(NC(=O)OC)=C3/C4=C\CSSSC)O[C@H](C)[C@@H](NO[C@H]3C[C@H](O)[C@H](SC(=O)c4c(C)c(I)c(O[C@@H]5O[C@@H](C)[C@H](O)[C@@H](OC)[C@H]5O)c(OC)c4OC)[C@@H](C)O3)[C@@H]2O)C[C@@H]1OC | 1.3 nM (active) |
